In the library only some 15% were active in any assay of this set; here they are far more common.
HCMV inh: qHTS Assay for inhibitors of the human cytomegalovirus (HCMV) | activity change, negative = inhibition, % at 57.5 µM | 4.5% of 410,000 active | HFF cells, HCMV-luciferase reporter, 72 h; active compounds read low; in the data active = activity change below about -60%; inconclusive = no clear call, values can overlap the other calls; inactive = above about -39%; note: % is set by controls: 0 for no effect and ±100 for the full control effect
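Two compound doses tested in HFFs infected with HCMV-luciferase, MOI 1 PFU/cell, 72 h at 37C. Lysate luminescence read with OneGlo; data normalized against buffer-only and 10uM Salinomycin inhibitor controls.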
Sm TGR block: qHTS Assay for the Inhibitors of Schistosoma Mansoni Peroxiredoxins. Schistosoma mansoni thioredoxin glutathione reductase (TGR), Q962Y6. purified TGR, DTNB reduction, TNB absorbance 405 nm. Potency, µM (doses to about 114 µM), inactives show top-dose activity change, negative = inhibition, actives largely listed as inhibitors. 3% of 360,000 active. AID 485364, 2010; note: potency is the fitted concentration of half-maximal effect; % is set by controls: 0 for no effect and ±100 for the full control effect; nearly all actives have a fitted effect of over 60% in size
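TGR 20 nM + NADPH 100 uM (dispensed conc.), cpd preinc 15 min RT; start with NADPH (500 uM addition) then DTNB (15 mM addition). Kinetic TNB absorbance, 405 nm filter. Four-parameter Hill fit across titration.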
Pf growth 48h: Primary qHTS for delayed death inhibitors of the malarial parasite plastid, 48 hour incubation; P. falciparum luciferase growth in erythrocytes, 48 h; Potency, µM (highest dose often 28.7 µM), for inactives: at the top dose activity change, negative = inhibition, hits mostly inhibitors; 5.9% of 310,000 active; AID 504832, 2011; note: potency is the fitted concentration of half-maximal effect; % is set by controls: 0 for no effect and ±100 for the full control effect
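Luminescence readout; reporter = integrated firefly luciferase in P. falciparum. RBC culture at 2% hematocrit, 0.1% parasitemia final, 37 C/5% CO2; decreased signal taken as growth inhibition.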
Pf growth 96h: Primary qHTS for delayed death inhibitors of the malarial parasite plastid, 96 hour incubation; P. falciparum luciferase reporter growth, 96 h; Potency, µM (highest dose often 28.7 µM), for inactives: top-dose activity change, negative = inhibition, hits mostly inhibitors; 6.9% of 320,000 active; AID 504834, 2011; note: potency is the fitted concentration of half-maximal effect; % is set by controls: 0 for no effect and ±100 for the full control effect
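Two-generation exposure (96 h) targets delayed-death phenotype. Reporter parasites carrying integrated firefly luciferase, in red cells at 2% hematocrit and 0.05% parasitemia final, kept at 37 C, 5% CO2; luminescence loss indicates inhibition.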
SARS PLpro yeast: qHTS of Yeast-based Assay for SARS-CoV PLP. S. cerevisiae expressing SARS-CoV PLpro, growth rescue. Potency, µM (titrated, usually from 32.9 µM), for inactives: at the top dose activity, positive = growth rescue, actives largely listed as activators. 0.19% of 330,000 active; calls by dose curve; note: potency is the fitted concentration of half-maximal effect; 0% is about no effect; nearly all actives have a fitted effect of over 55% in size
HCV inhibitor: qHTS Assay for Inhibitors of Hepatitis C Virus (HCV). Huh7.5.1 HCVcc-Cre infection, luciferase reporter, 44 h. 3.4% of 340,000 active. Potency, µM (series often up to 41.8 µM), for inactives: at the top dose activity change, negative = inhibition, usual class: inhibitors; note: potency is the fitted concentration of half-maximal effect; % is set by controls: 0 for no effect and ±100 for the full control effect
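Luciferase read-out (15 sec integration) after a 15 min room-temperature substrate step quantifies HCVcc-Cre infection. Cells, 1,000 per well, had compound added 4 h post-plating, then virus at ~0.5 moi, and were cultured 44 h.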
* hit, by the source's call; u = inconclusive; x = not tested or not shown; [ ] = remark or other dose. Unless noted, calls come from the whole dose curve; as a rule, active = well fitted curve in the direction sought with a large enough effect; inconclusive = small, poorly fitted or top-dose-only effect, or another doubt; inactive = no such curve, though single readings can be large; an effect the other way counts as inactive or inconclusive.

SMILES	HCMV inh	Sm TGR block	Pf growth 48h	Pf growth 96h	SARS PLpro yeast	HCV inhibitor
COc1ccc(-c2csc(N3CCN(c4cc5c(cc4Cl)nc(-c4ccncc4)n5CCOCCO)CC3)n2)cc1	-16	-22%	u	3.7µM*	-9%	1%
COc1cc(-c2cc(OC)c3c(C)oc(C)c3c(=O)c2)ccc1OC(=O)c1ccccc1Cl	362	-17%	x	x	x	x
CC(Cc1ccccc1)NCc1ccccc1O (centres undefined)	-67*	-16%	u	u	5%	6%
S=C(Nc1cccc(Cl)c1)N(CCCN1CCCC1)Cc1cccn1Cc1ccc(Cl)cc1	-79*	0%	u	u	-2%	-27%
CC(C)c1ccc(CNc2cc(N3CCCC3)ccc2[N+](=O)[O-])cc1	38	-18%	3%	u	1%	u
Cc1ccc(NCc2cccnc2)cc1	-6	u	x	-14%	-3%	19%
Cc1ccc2cc3c(N)c(C(=O)Nc4c(C)[nH]c(=O)[nH]c4=O)sc3nc2c1	42	0%	3%	u	19%	4%
Cc1ccc(C)c(CN2C(=O)c3ccccc3S(=O)(=O)c3ccc(C(=O)N4CCN(c5ccccn5)CC4)cc32)c1	-71*	-3%	x	x	x	x
Cc1nc(N2CCN(c3ccccn3)CC2)c2c(C)c(C(=O)Nc3ccccc3F)sc2n1	2	-17%	6.6µM*	u	-2%	u
CCc1cc(=O)oc2c3c(cc(OCC(=O)NCCN4CCOCC4)c12)OC(C)(C)CC3	-22	0%	u	9.3µM*	7%	u
Cc1ccc(-c2nnnn2-c2ccc(C)cc2)cc1	12	10%	-4%	0%	-4%	2%
CSc1ccc(CN(C)C(=O)CCNS(=O)(=O)c2ccc(C)c(C)c2)cc1	-26	1%	3.7µM*	u	2%	-27%
CC(C)NC(=O)C1(C)Cc2c(-c3ccc(N(C)C)cc3)ccnc2O1 (centres undefined)	-21	x	x	x	x	x
Cc1ccc(S(=O)(=O)N(C)C)cc1NC(=S)NC(=O)C12CC3CC(CC(C3)C1)C2	-63*	-14%	u	u	-12%	16µM*
O=C(NCCCCc1ccccc1)C1CC(c2ccccc2C(F)(F)F)=NO1 (centres undefined)	15	-6%	43%	45%	-4%	u
COc1ccc(CC(=O)N2CCN(c3ccccc3F)CC2)cc1OC	-33	1%	7%	22%	8%	11µM*
COCCNCC(=O)Nc1ccc(OC(F)(F)F)cc1	28	5%	-3%	119%	-10%	-7%
Cc1sc2nc(SCC(=O)Nc3c(C)n(C)n(-c4ccccc4)c3=O)n(C)c(=O)c2c1C	-10	-10%	-18%	-22%	2%	-25%
CCOC(=O)CCN(c1ccccc1)S(=O)(=O)c1ccc2[nH]c(=O)ccc2c1	-8	-1%	x	x	x	x
O=C(c1ccccc1C(F)(F)F)N1CC2ON=C(c3c(F)cccc3Cl)C2C1 (centres undefined)	-1	x	x	x	x	x
C=CCn1c(-c2cc(-c3ccc(C)cc3)nc3ccccc23)n[nH]c1=S	16	5%	17µM*	u	-9%	-3%
Cc1cccc(OCCN2C(=O)C(=O)c3cc(C)ccc32)c1	-89*	-1%[57.1 µM]	11%	u	-3%	u
Cc1cc2c(N=O)c(NO)ccc2[nH]1	x	-34%	3.7µM*	41%	-1%	u
CCOC(=O)C1CCCN(C(=O)c2ccccc2)CC1 (centres undefined)	-22	x	x	x	x	x
CCCn1c(O)c(CN2CCCCC2)c(C)c(C#N)c1=O	-17	-29%	22%	u	1%	9%
SMILES	HCMV inh	Sm TGR block	Pf growth 48h	Pf growth 96h	SARS PLpro yeast	HCV inhibitor
COc1ccc(N/C=C\C(=O)c2ccc3c(c2)OCO3)cc1OC	u	-1%	62%	4.7µM*	11%	8%
Cc1ccc2c(c1)N(C(=O)CCC(=O)N1CCN(c3ccccn3)CC1)CCO2	3	-12%	u	32%	-7%	-20%
Cc1c(C)c2ccc(OCC(=O)N3CCN(C(=O)C4COc5ccccc5O4)CC3)cc2oc1=O (centres undefined)	u	-12%	-23%	u	3%	u
O=C(CCN1C(=O)C2CC=CCC2C1=O)Nc1ccccc1Cl (centres undefined)	-2	6%	5%	21%	1%	-8%
CC(C)C(C(=O)NCc1ccco1)N(C(=O)CNS(=O)(=O)c1ccc(Cl)cc1)C1CCCC1 (centres undefined)	-2	45µM*	u	u	0%	8%
O=c1[nH]c2ccccc2c(O)c1O	u	u	13µM*	10µM*	0%	u
CCCN1CCN(C(=O)CN2C(=O)COc3ccc(S(=O)(=O)N(CC)CC)cc32)CC1	6	-6%	-2%	2.9µM*	1%	6%
C/C(=N/O)c1no[n+]([O-])c1/C(C)=N\O	15	7.1µM*	4%	28%	1%	10%
O=C(CN1C(=O)/C(=C\c2ccccc2Cl)Oc2ccccc21)NCc1cccnc1	17	-2%	-13%	-37%	4%	-5%
Cc1cc(Cl)ccc1NC(=O)COC(=O)c1c(C)noc1C	-28	-5%	-9%	-11%	-3%	-26%
Cc1oc(C)c2c(=O)cc(-c3ccc4c(c3)OCO4)cc(OC(=O)c3ccccc3Cl)c12	3	40µM*	x	x	x	x
CN1CCN(c2nc3c(c(=O)n(C)c(=O)n3C)n2Cc2ccccc2F)CC1	-8	9%	-14%	-21%	3%	1%
COc1ccccc1NC(=O)CCNC(=O)c1ccc(C)cc1	-6	3%	1%	2%	4%	7%
O=C(NCc1ccc2c(c1)OCO2)C1CCCN1S(=O)(=O)c1ccc(F)cc1 (centres undefined)	0	0%	2.3µM*	34%	3%	15%
CCOC(=O)N1CCC(NC(=O)c2oc3c(c2C)-c2[nH]ncc2CC3)CC1	13	6%	x	8.3µM*	2%	16%
O=C(c1ccccc1F)N1CC(=O)N2[C@H](CO)[C@H](c3ccc(Br)cc3)[C@@H]2C1	-9	x	x	x	x	x
COc1ccc(C(=O)N(c2ccccc2)c2nccc3ccccc23)cc1OC	-8	x	x	x	x	1.8µM*
COc1ccc(Cn2c(C(=O)O)c(CNCc3ccccc3F)c3ccc(OC)cc32)cc1	-76*	-2%	x	x	x	x
Cc1c(C(=O)N2CCC(C(=O)Nc3ccc(F)cc3)CC2)sc2nc[nH]c(=O)c12	-25	5%	x	x	x	x
CCN(CC)S(=O)(=O)c1ccc(N2CCOCC2)c(NC(=O)c2nn(C(C)C)c(=O)c3ccccc23)c1	1	x	x	x	x	x
Cc1cc(O)ccc1Nc1cc(-c2cccc(N)c2)ncn1	-31	x	x	x	x	x
O[C@H]1c2ccccc2[C@H](Cc2cncs2)[C@@H]1Br	14	-6%	22%	42%	-8%	-2%

Source: PubChem
